Results on 13 compounds are retold here after PubChem BioAssay (NCATS).

The nature of assay [1]: qHTS of pediatric cancer cell lines to identify multiple opportunities for drug repurposing: Confirmatory screen for BT-12 cells (AID 1347112). Note: nearly all actives have a fitted effect of over 55% in size. Note: potency is the fitted concentration of half-maximal effect. The procedure, abridged:
(§1)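 Viability after 48 h compound treatment at 37C, 500-1,000 cells/well, read as ATP luminescence with CellTiter-Glo. Primary screens used 11-point (MIPE, 0.78 nM-46 µM) or 8-point (NPC, 0.59 nM-46 µM) final concentrations; follow-up screens used 11-point dilutions.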
(qHTS replaces the single test concentration by a dilution series.)

A short description of assay [2]: qHTS of pediatric cancer cell lines to identify multiple opportunities for drug repurposing: Confirmatory screen for DAOY cells (AID 1347114). Note: nearly all actives have a fitted effect of over 65% in size. Note: potency is the fitted concentration of half-maximal effect. Summed up: (§2)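 Viability measured as metabolically active cells via CellTiter-Glo luminescence following 48 hours of compound exposure, 11-point dilutions in confirmatory testing. 500-1,000 cells/well plated 5 hours before dosing; controls were DMSO and 2.3 µM bortezomib.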

The nature of assay [3]: qHTS of pediatric cancer cell lines to identify multiple opportunities for drug repurposing: Confirmatory screen for NB-EBc1 cells (AID 1347115).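 Note: cells exposed to compound for 48 h before the viability read; nearly all actives have a fitted effect of over 45% in size.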 Note: potency is the fitted concentration of half-maximal effect. The procedure, abridged:
as §1

Assay [4] can be described thus: qHTS of pediatric cancer cell lines to identify multiple opportunities for drug repurposing: Confirmatory screen for TC32 cells (AID 1347118).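 Note: cells exposed to compound for 48 h before the read; nearly all actives have a fitted effect of over 65% in size.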 Note: potency is the fitted concentration of half-maximal effect. Summed up: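 qHTS, TC32, 48 h drug treatment, CellTiter-Glo luminescence as a proxy for metabolically active cells; primary top concentration 46 µM (MIPE 11-pt, NPC 8-pt); confirmatory 11-pt.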
Assay [5] in a line: qHTS of pediatric cancer cell lines to identify multiple opportunities for drug repurposing: Confirmatory screen for MG 63 (6-TG R) cells (AID 1347119). Note: nearly all actives have a fitted effect of over 55% in size. Note: potency is the fitted concentration of half-maximal effect. The procedure, abridged: as §1
The nature of assay [6]: qHTS of pediatric cancer cell lines to identify multiple opportunities for drug repurposing: Confirmatory screen for control Hh wild type fibroblast cells (AID 1347121). Note: nearly all actives have a fitted effect of over 70% in size. Note: potency is the fitted concentration of half-maximal effect. Summed up:
as §1

Assay [7] is described as follows: qHTS of pediatric cancer cell lines to identify multiple opportunities for drug repurposing: Confirmatory screen for U-2 OS cells (AID 1347122). Note: nearly all actives have a fitted effect of over 65% in size. Note: potency is the fitted concentration of half-maximal effect. Summed up: as §1
A short description of assay [8]: qHTS of pediatric cancer cell lines to identify multiple opportunities for drug repurposing: Confirmatory screen for Rh41 cells (AID 1347123).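 Note: 48 h compound exposure; nearly all actives have a fitted effect of over 60% in size.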 Note: potency is the fitted concentration of half-maximal effect. Summed up:
as §1

Assay [9] is described as follows: qHTS of pediatric cancer cell lines to identify multiple opportunities for drug repurposing: Confirmatory screen for Rh18 cells (AID 1347125). Note: nearly all actives have a fitted effect of over 55% in size. Note: potency is the fitted concentration of half-maximal effect. The procedure, abridged: as §1
Assay [10] is described as follows: qHTS of pediatric cancer cell lines to identify multiple opportunities for drug repurposing: Confirmatory screen for Rh30 cells (AID 1347126). Note: nearly all actives have a fitted effect of over 55% in size. Note: potency is the fitted concentration of half-maximal effect. The procedure, abridged:
as §1

A short description of assay [11]: qHTS of pediatric cancer cell lines to identify multiple opportunities for drug repurposing: Confirmatory screen for OHS-50 cells (AID 1347128). Note: potency is the fitted concentration of half-maximal effect. Summed up:
as §1

A short description of assay [12]: qHTS of pediatric cancer cell lines to identify multiple opportunities for drug repurposing: Confirmatory screen for SK-N-SH cells (AID 1347129).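 Note: cells exposed to compound for 48 h before viability read; nearly all actives have a fitted effect of over 60% in size.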 Note: potency is the fitted concentration of half-maximal effect. The procedure, abridged:
as §1

The nature of assay [13]: qHTS of pediatric cancer cell lines to identify multiple opportunities for drug repurposing: Confirmatory screen for LAN-5 cells (AID 1347113). Note: nearly all actives have a fitted effect of over 65% in size. Note: potency is the fitted concentration of half-maximal effect. The procedure, abridged: as §1
A short description of assay [14]: qHTS of pediatric cancer cell lines to identify multiple opportunities for drug repurposing: Confirmatory screen for SJ-GBM2 cells (AID 1347116). Note: nearly all actives have a fitted effect of over 60% in size. Note: potency is the fitted concentration of half-maximal effect. Summed up:
as §2

Assay [15] is described as follows: qHTS of pediatric cancer cell lines to identify multiple opportunities for drug repurposing: Confirmatory screen for Saos-2 cells (AID 1347127). Note: nearly all actives have a fitted effect of over 60% in size. Note: potency is the fitted concentration of half-maximal effect. Summed up: as §1
For assay [16], the target named is Furin (Homo sapiens) (UniProt P09958). Kind of assay: Furin counterscreen qHTS for Zika virus inhibitors (AID 1347149).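 Note: purified recombinant full-length human furin enzyme at 5 nM; fluorescence gain from furin cutting a BOC-RVRR-AMC peptide substrate over 15 min; top concentration of the series differs between compounds; nearly all actives have a fitted effect of over 70% in size.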 Summed up:
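Counterscreen measures cleavage of 2 microM BOC-RVRR-AMC, below its ~15 microM Km, by 5 nM full-length human furin at pH 7.0 after a 15-min compound preincubation. Inhibition derives from the 15-min fluorescence increase at 37C.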
On the technique in general: A counterscreen serves to expose hits that act by an unwanted route or on another target.

Molecules are shown by their SMILES. Results filed as inconclusive are left out. Active and inactive are the calls of the source. Calls come from the whole dose curve; as a rule, active = well fitted curve in the direction sought with a large enough effect; inconclusive = small, poorly fitted or top-dose-only effect, or another doubt; inactive = no such curve, though single readings can be large; an effect the other way counts as inactive or inconclusive.

Furin (Homo sapiens), sequence (P09958 whole entry, looked up): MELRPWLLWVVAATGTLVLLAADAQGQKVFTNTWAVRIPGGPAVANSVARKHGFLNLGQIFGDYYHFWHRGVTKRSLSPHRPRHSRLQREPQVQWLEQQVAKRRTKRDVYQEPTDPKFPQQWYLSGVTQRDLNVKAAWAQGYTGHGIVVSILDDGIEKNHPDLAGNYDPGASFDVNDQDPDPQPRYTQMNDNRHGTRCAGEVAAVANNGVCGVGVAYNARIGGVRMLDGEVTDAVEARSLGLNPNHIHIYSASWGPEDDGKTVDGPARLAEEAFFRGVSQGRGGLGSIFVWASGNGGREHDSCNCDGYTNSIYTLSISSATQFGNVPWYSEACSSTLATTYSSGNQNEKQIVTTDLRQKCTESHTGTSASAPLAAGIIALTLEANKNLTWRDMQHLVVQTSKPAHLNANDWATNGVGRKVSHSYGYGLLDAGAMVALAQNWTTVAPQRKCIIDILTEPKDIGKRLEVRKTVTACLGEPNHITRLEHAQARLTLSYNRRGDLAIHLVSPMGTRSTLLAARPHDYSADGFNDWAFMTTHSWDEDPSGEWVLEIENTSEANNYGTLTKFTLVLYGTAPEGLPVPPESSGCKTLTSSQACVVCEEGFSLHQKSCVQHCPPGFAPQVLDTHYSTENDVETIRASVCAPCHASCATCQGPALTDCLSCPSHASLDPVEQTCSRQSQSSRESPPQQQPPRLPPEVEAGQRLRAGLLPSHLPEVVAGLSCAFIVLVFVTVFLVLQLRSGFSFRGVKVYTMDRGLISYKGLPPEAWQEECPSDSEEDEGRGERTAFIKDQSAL

On to `Nc1[nH]c(=O)ncc1F`, for which the Potency result in assay [1], in [2], in assay [3], in assay [4], in assay [5] and in [6] was “inactive” in each case. The Potency entry in assay [7], in [8], in assay [9], in assay [10], in assay [11] and in assay [12] was “inactive” each time.

On to `CO[C@@]12[C@H](COC(N)=O)C3=C(C(=O)C(C)=C(N)C3=O)N1C[C@@H]1N[C@@H]12`, for which the Potency is 16500 nM (active) in assay [1]; 1310 nM (active) in assay [13]; 14700 nM (active) in [2]; 1310 nM (active) in [3]; 16500 nM (active) in assay [14]; 465 nM (active) in assay [4]. The Potency in assay [8] is 7370 nM (active); in assay [10] it was 9270 nM (active); in assay [12], 14800 nM (active).

As for `CCCCOc1ccc(CC(=O)NO)cc1`, the Potency result in [1], in assay [13], in assay [2], in assay [3], in assay [14] and in [5] was “inactive” each time. For the same compound, the Potency entry in assay [6], in assay [7], in [15], in assay [11] and in assay [12] was “inactive” each time.

Consider `Nc1nc(N)nc(-c2cc(Cl)ccc2Cl)n1`, for which the Potency entry in [1], in assay [2], in [5], in assay [6], in [9] and in assay [10] was “inactive” in each case. Further, the Potency result in [15], in assay [11] and in [12] was “inactive” each time.

Turning to `CNCC[C@H](Oc1cccc2ccccc12)c1cccs1`, the Potency entry in assay [1], in assay [3], in [14], in [6], in assay [7] and in [9] was “inactive” throughout. Further, the Potency entry in [10] and in assay [15] was “inactive” each time. The figures for the Potency in assay [4] and in assay [5] were 7370 nM (active) and 26100 nM (active), respectively.

On to `COc1ccc(C(=O)CC(=O)c2ccc(C(C)(C)C)cc2)cc1`, for which the Potency result in [1], in assay [13], in [2], in [3], in assay [14] and in assay [6] was “inactive” throughout. Besides, the Potency result in assay [7], in assay [8], in assay [9], in assay [10], in assay [15] and in assay [11] was “inactive” in each case. In [12], the Potency entry was “inactive”.

As for `COc1ccc(-c2ccc3cc(C(=O)O)ccc3c2)cc1C12CC3CC(CC(C3)C1)C2`, the Potency entry in assay [1], in [2], in [6], in assay [8], in assay [9] and in assay [12] was “inactive” in each case. Further, the Potency entry in assay [16] was “inactive”. For the same compound, the Potency in [4] is 2080 nM (active); in assay [7], 82.7 nM (active).

On to `CN(C)c1ccc(C(=C2C=CC(=[N+](C)C)C=C2)c2ccc(N(C)C)cc2)cc1`, for which the Potency is 2330 nM (active) in assay [1]; 1170 nM (active) in [13]; 737 nM (active) in assay [2]; 1850 nM (active) in assay [3]; 1170 nM (active) in [14]; 928 nM (active) in assay [4]. Also, the Potency in assay [5] is 827 nM (active); in assay [6] it was 1040 nM (active); in assay [7], 1850 nM (active); in [8] it was 522 nM (active); in assay [9], 1470 nM (active); in assay [10] it was 1170 nM (active). In addition, the Potency in [15] was 1310 nM (active); in [11], 3690 nM (active); in assay [12] it was 1320 nM (active).

Turning to `S=P(N1CC1)(N1CC1)N1CC1`, the Potency result in assay [1], in [2], in [14], in [5], in assay [6] and in assay [7] was “inactive” each time. Further, the Potency entry in [9], in [10], in assay [15] and in assay [11] was “inactive” in each case. Besides, the Potency in assay [4] was 4140 nM (active).

As for `CCC(=O)O[C@]1(C(=O)SCF)[C@H](C)C[C@H]2[C@@H]3C[C@H](F)C4=CC(=O)C=C[C@]4(C)[C@@]3(F)[C@@H](O)C[C@@]21C`, the Potency result in [1], in [13], in assay [4], in assay [5], in [6] and in assay [8] was “inactive” in each case. Besides, the Potency result in [15], in [11] and in assay [12] was “inactive” throughout.

In the case of `COc1cc([C@@H]2c3cc4c(cc3[C@H](O)[C@H]3COC(=O)[C@H]23)OCO4)cc(OC)c1OC`, the Potency is 52.2 nM (active) in assay [1]; 82.7 nM (active) in assay [13]; 14.7 nM (active) in assay [2]; 73.7 nM (active) in assay [4]; 32.9 nM (active) in assay [5]; 73.7 nM (active) in assay [7]. Further, the Potency in [15] is 41.4 nM (active). Further, the Potency entry in assay [6], in [9], in assay [10] and in [12] was “inactive” in each case.

Turning to `CCOC(=O)c1ccc(C#Cc2ccc3c(c2)C(C)(C)CCS3)nc1`, the Potency result in assay [1], in [13], in assay [2], in [3], in [6] and in assay [9] was “inactive” throughout. The Potency entry in assay [15], in assay [11] and in [12] was “inactive” throughout.

`O=NN(CCCl)C(=O)NC1CCCCC1`: the Potency result in assay [1], in assay [2], in assay [3], in [4], in assay [5] and in [6] was “inactive” throughout. Further, the Potency result in assay [7], in [8], in [9], in [10], in assay [11] and in [12] was “inactive” in each case.
